Source: PubChem BioAssay (National Center for Advancing Translational Sciences (NCATS))
Compounds with a hit are over-represented: about 1% of the library has one in this group of screens.
SNCA expr inh = reduces expression of the alpha-synuclein gene; 140,000 compounds, 0.17% hits; HEK-293 SNCA-luciferase knock-in, luminescence, 24 h; AID 1671194; Potency, µM (top dose mostly 57.2 µM), for inactives: top-dose activity change, negative = inhibition, hits mostly inhibitors;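 note: potency is the fitted concentration of half-maximal effect; plate controls were DMSO cells for no effect and cell-free wells for full effect; nearly all actives have a fitted effect of over 45% in size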
GPT2 inhibitor = GPT2 alanine aminotransferase inhibition; Q8TD30; Recombinant GPT2, coupled pyruvate oxidase/HRP Amplex Red fluorescence; Potency, µM (top dose mostly 57.7 µM), for the others: at the top dose activity change, negative = inhibition, most hits filed as inhibitors; 100,000 compounds, 0.25% hits; AID 1671188; note: potency is the fitted concentration of half-maximal effect; % is set by controls: 0 for no effect and ±100 for the full control effect; nearly all actives have a fitted effect of over 60% in size
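Fluorescence of coupled pyruvate oxidase/HRP/Amplex Red system (50uM Amplex, 30 min, dark) reports pyruvate formed by GPT2. Enzyme reaction: 10ng/uL GPT2, 2mM L-alanine, 250uM a-KG, 30 min room temperature, pH 7.5; 50uM AOA control.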
IP6K1 inh = IP6K1 kinase inhibition | 140,000 compounds, 0.81% hits | IP6K1 kinase, ADP-Glo luminescence, 2 h; hits give low values | Q92551 | AID 1645851 | activity change, % (series mostly up to about 58 µM); in the data active = activity change below about -25%; note: % is set by controls: 0 for no effect and ±100 for the full control effect
Target sequence (Q92551 whole entry, looked up): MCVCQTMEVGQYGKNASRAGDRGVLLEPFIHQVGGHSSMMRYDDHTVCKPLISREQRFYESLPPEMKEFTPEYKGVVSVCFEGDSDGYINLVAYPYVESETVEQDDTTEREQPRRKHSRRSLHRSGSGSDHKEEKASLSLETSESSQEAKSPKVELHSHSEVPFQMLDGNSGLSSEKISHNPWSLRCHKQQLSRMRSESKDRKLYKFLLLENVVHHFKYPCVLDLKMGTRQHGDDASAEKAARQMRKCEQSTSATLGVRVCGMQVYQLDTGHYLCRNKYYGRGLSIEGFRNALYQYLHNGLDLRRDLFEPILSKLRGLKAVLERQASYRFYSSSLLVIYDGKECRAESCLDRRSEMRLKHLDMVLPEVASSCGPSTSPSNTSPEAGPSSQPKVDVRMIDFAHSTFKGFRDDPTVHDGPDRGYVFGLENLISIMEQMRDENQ
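ADP-Glo luminescence measures ADP made by human IP6K1 during a 2 h RT reaction with ATP/IP6 (mix at 1.3 mM/130 uM); top library doses 57.5 and 19.1 uM final.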
SNCA viab count = reduces viability of HEK-293 SNCA reporter cells. HEK-293-SNCA-luc viability, GF-AFC fluorescence, 24 h. Potency, µM (series often up to 57.1 µM), for inactives: top-dose activity change, negative = cytotoxicity, actives largely listed as cytotoxic. 150,000 compounds, 0.12% hits. AID 1671193;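 note: potency is the fitted concentration of half-maximal effect; 0% = DMSO-treated cells and -100% = medium-only wells without cells; nearly all actives have a fitted effect of over 30% in size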
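Cytotoxicity counterscreen: after 24 h compound treatment of genome-edited SNCA-luciferase HEK-293 cells, live-cell protease substrate GF-AFC read by fluorescence after 30 min; activity scaled between DMSO (0%) and medium-only (-100%), curves Hill-fitted.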
IP6K1 conf = human IP6K1 inhibition, confirmatory; shares compounds with IP6K1 inh; recombinant IP6K1 kinase, ADP-Glo luminescence, 2 h; Potency, µM (series often up to 49 µM), for inactives: at the top dose activity change, negative = inhibition, usual class: inhibitors; 1,200 compounds, 13% hits; AID 1645852; note: potency is the fitted concentration of half-maximal effect; % is set by controls: 0 for no effect and ±100 for the full control effect; nearly all actives have a fitted effect of over 65% in size
GPT2 conf = confirmation of human GPT2 inhibitors; shares compounds with GPT2 inhibitor; GPT2 enzyme, coupled Amplex Red pyruvate fluorescence; Potency, µM, hits mostly inhibitors; 95 compounds, 90% hits
Starred values were filed as active, the others as inactive; i = inactive; ? = inconclusive; · = no result given; ! = not active in a repeat; [ ] = another dose, or the depositor's remark. Unless noted, calls come from the whole dose curve; as a rule, active = well fitted curve in the direction sought with a large enough effect; inconclusive = small, poorly fitted or top-dose-only effect, or another doubt; inactive = no such curve, though single readings can be large; an effect the other way counts as inactive or inconclusive.

SMILES	SNCA expr inh	GPT2 inhibitor	IP6K1 inh	SNCA viab count	GPT2 conf	others
O=C1c2cnc(-c3cccc(CO)c3)nc2OCCN1Cc1ccccc1	33.7%[87.6 µM]	-5.0%[88.5 µM]	-13.7	3.7%[87.6 µM]	·
Cc1cnc(Nc2ccc(F)cc2Cl)nc1-c1c[nH]c(C(=O)NC(CO)c2cccc(Cl)c2)c1 (configuration not stated)	·	7.08µM*	-42.1*	-26.8%	3.43*	IP6K1 conf=9.2µM*
CCc1nc(C(N)=O)c(Nc2ccc(N3CCC(N4CCN(C)CC4)CC3)c(OC)c2)nc1NC1CCOCC1	10.4%	8.61µM*	26.4	?	3.06*
COc1ccccc1-c1cc(C(=O)Nc2ccc(Cl)cc2)c2cnn(C)c2n1	·	·	-14.0	·	·
O=C(c1cc2ccc3cccnc3c2[nH]1)N1CCCCC1	?	·	-17.0	-2.3%	·
CCN(CC)c1ccc(NC(=O)CCn2ccn3nc4c(c3c2=O)CCCC4)c(C)c1	-28.7%	?	17.7	?	1.72*
COc1cc(N2CCC(C(N)=O)CC2)ccc1Nc1nc(N)c(Cl)c(Nc2ccccc2S(=O)(=O)C(C)C)n1	?	1.37µM*	·	?	3.85*
COc1ccc(CCC(=O)N2CCOc3ccc(N4CCCC4)cc3C2)cc1	?	3.16µM*	8.3	-14.5%	1.53*
CN(C)c1ccc(Nc2nc(N)n(C(=O)c3c(F)cccc3F)n2)cc1	55.4%	3.16µM*	-51.0*	-21.0%	1.22*	IP6K1 conf=10.3µM*
CCOc1ccc(Cn2c(CNS(=O)(=O)c3cccc(Cl)c3)nc3cccnc32)cc1	1.8%	·	-5.5	2.2%	·
COc1ccc(-c2ccc(C(=O)NCCCc3ccccc3)c(Cl)c2)nn1	·	·	2.9	·	·
COc1ccc(CN2CCNc3cnc(Nc4ccccc4)cc3C2)cc1O	-24.5%[87.6 µM]	?	-20.7	-15.0%[87.6 µM]	4.98*
COc1ccc(NC2CCCN(CC(=O)Nc3ccc(C)cn3)C2)cc1 (configuration not stated)	-5.5%	?	-0.3	-1.1%	5.44*
COc1cc(C)ccc1OCCn1c(-c2ccc(Cl)cc2)nc2ccccc2c1=O	-9.3%	·	-7.5	-7.9%	·
COc1cc(N2CCOCC2)ccc1Nc1ncc(Cl)c(Nc2ccccc2NS(C)(=O)=O)n1	·	5.01µM*	-5.1	-30.3%	1.53*
C[C@@H]1CN(C(=O)c2cc(N3CCOCC3)cc3c2OCCN3C)C[C@H](C)O1	·	·	·	·	4.44*
O=C(NCCCc1ccccc1)c1ccc2nnc(-c3ccc(C(F)(F)F)cc3)n2c1	-1.6%	-13.1%	-3.3	-15.9%	·
CCN(Cc1cnn(CC)c1)C(=O)CN1C(=O)C2(CCCCC2)C1c1ccccc1 (configuration not stated)	14.9%	i	5.6	-11.4%	·
CN(C)c1ccc(-c2cc(-c3ccc(=O)[nH]c3)c3cncn3c2)cc1	25.6%[87.6 µM]	i	0.1	-18.7%[87.6 µM]	·	IP6K1 conf=-13.5%
COc1ccc(CNC(=O)C2CCN(S(=O)(=O)c3cn(C)cn3)CC2)cc1	12.1%	·	-0.5	8.6%	·
COc1cc(N2CCC(N3CCN(C)CC3)CC2)ccc1Nc1ncnc(Nc2ccccc2S(=O)(=O)C(C)C)n1	?	4.32µM*!	1.9	?	1.53*
COc1cc(N2CCC(O)CC2)ccc1Nc1cc(Nc2ccccc2S(=O)(=O)C(C)C)c2cc[nH]c2n1	?	3.43µM*!	-2.9	?	3.43*
Cn1ccc2cc(NCc3nnc(C(=O)N4CCC[C@@H]4CN4CCCC4)n3-c3ccccc3)ccc21	23.8%	?	-11.1	-2.4%	?
CCCCCCCCn1cc(CN(CC)CC)c2cc(-c3cnc(N)nc3)ccc21	·	?	-35.1*	?	·	IP6K1 conf=?
O=C(c1ccco1)N(Cc1cccnc1)c1nc2ccc(F)cc2s1	86.3%	·	-27.2*	-3.0%	·	IP6K1 conf=-16.6%
c1ccc(Nc2cc3c(cn2)NCCN(Cc2ccccn2)C3)cc1	-1.6%[87.6 µM]	-81.0%[88.5 µM]	2.5	-9.1%[87.6 µM]	3.53*
O=C(c1ccc(Cl)cc1)N1CCC(n2cc(-c3ccc(OC(F)(F)F)cc3)[nH]c2=O)CC1	?	i	-7.1	-0.9%	·
